In PubChem BioAssay (NCATS):
Inconclusive results are not listed. A call without a number means that no potency is given here. Active and inactive are the calls of the source. Calls come from the whole dose curve; as a rule, active = well fitted curve in the direction sought with a large enough effect; inconclusive = small, poorly fitted or top-dose-only effect, or another doubt; inactive = no such curve, though single readings can be large; an effect the other way counts as inactive or inconclusive.

target: Metallo-beta-lactamase type 2 (Klebsiella pneumoniae) (UniProt C7C422); test: qHTS to identify inhibitors of the New Delhi Metallo-beta-lactamase (NDM): assay validation screen against the NCATS LOPAC Collection (AID 1794843); details: NDM-1 enzyme, nitrocefin hydrolysis, absorbance 485 nm; series mostly up to 38.4 µM; activity change, negative = inhibition: at the top concentration;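 note: nitrocefin turnover by NDM-1 measured as 485 nm absorbance at plateau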
Summary of the method: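 NDM-1 at 2 nM final in 50 mM HEPES pH 7.0, 1 uM ZnSO4, 0.01% Tween20, preincubated with LOPAC compounds pinned in DMSO; 50 uM nitrocefin (stock) added. Hydrolysis read as absorbance at 485 nm in the plateau phase.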

Sequence of Metallo-beta-lactamase type 2 (Klebsiella pneumoniae) (C7C422 whole entry, looked up): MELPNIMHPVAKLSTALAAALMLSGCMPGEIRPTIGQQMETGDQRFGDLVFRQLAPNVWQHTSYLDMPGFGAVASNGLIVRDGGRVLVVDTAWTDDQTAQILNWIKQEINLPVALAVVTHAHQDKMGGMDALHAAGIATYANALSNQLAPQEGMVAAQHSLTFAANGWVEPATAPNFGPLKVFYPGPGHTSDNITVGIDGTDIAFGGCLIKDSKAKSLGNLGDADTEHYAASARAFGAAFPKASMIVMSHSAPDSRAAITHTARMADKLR

| Compound | activity change, negative = inhibition | outcome |
| --- | --- | --- |
| COCCOC(=O)C1=C(C)NC(C)=C(C(=O)OC/C=C/c2ccccc2)C1c1cccc([N+](=O)[O-])c1 (stereo not drawn) | 1.06% (inactive) |  |
| CN(C)CC[C@@H](c1ccc(Cl)cc1)c1ccccn1 | 0.148% (inactive) |  |
| CNCCCC1c2ccccc2C=Cc2ccccc21 | -5.17% (inactive) |  |
| CCN(CC)CCNC(=O)c1cc(Cl)c(N)cc1OC | -2.15% (inactive) |  |
| CC1=C(CC(=O)O)c2cc(F)ccc2/C1=C\c1ccc(S(C)=O)cc1 (stereo not drawn) | -6.78% (inactive) |  |
| CC(C)(C)[C@]1(O)CCN2C[C@H]3c4ccccc4CCc4cccc(c43)[C@@H]2C1 |  | inactive |
| CN(C)CCC=C1c2ccccc2CCc2ccccc21 | 2.38% (inactive) |  |
| Cc1cc(N)c2ccccc2[n+]1CCCCCCCCCC[n+]1c(C)cc(N)c2ccccc21 | 1.29% (inactive) |  |
| CC(C(O)c1ccc(O)cc1)N1CCC(Cc2ccccc2)CC1 (stereo not drawn) | -11.4% (inactive) |  |
| Nc1ncnc2c1ncn2[C@@H]1O[C@H](CO)[C@@H](O)[C@H]1O | -2.17% (inactive) |  |
| CCN(CC)CCCC(C)Nc1c2ccc(Cl)cc2nc2ccc(OC)cc12 (stereo not drawn) | -3.17% (inactive) |  |

target: Glutathione peroxidase 1 (Homo sapiens) (UniProt P07203); test: Primary qHTS Assay for Inhibitors of Recombinant Selenoprotein Glutathione Peroxidase 1 (GPX1) (AID 1845191); details: recombinant GPX1, GR-coupled NADPH fluorescence, 15 min; series mostly up to 48.8 µM; activity, negative = inhibition: at the top concentration; note: nearly all actives have a fitted effect of over 65% in size; note: potency is the fitted concentration of half-maximal effect
Summary of the method: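 GPX1 10 nM, GR 100 nM, GSH 1 mM, NADPH 0.5 mM, CHP 0.5 mM (final). 30-min cpd preincubation, RT. Ex340/Em450 read t=0, t=15 min.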

Sequence of Glutathione peroxidase 1 (Homo sapiens) (P07203 whole entry, looked up): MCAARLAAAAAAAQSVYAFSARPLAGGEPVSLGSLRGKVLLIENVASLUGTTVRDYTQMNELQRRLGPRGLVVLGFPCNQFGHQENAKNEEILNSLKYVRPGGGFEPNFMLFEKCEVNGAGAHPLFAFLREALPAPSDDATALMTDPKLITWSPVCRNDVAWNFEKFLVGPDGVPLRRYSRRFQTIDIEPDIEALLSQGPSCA

| Compound | Potency | outcome | activity, negative = inhibition |
| --- | --- | --- | --- |
| COC(=O)C1=C(C)NC(C)=C(C(=O)OC)C1c1ccccc1[N+](=O)[O-] | inactive |  |  |
| CCCCN(CCCC)CC(O)c1cc(Cl)cc2c1-c1ccc(Cl)cc1/C2=C/c1ccc(Cl)cc1 (stereo not drawn) | inactive |  |  |
| CN1CCC[C@@H]1Cc1c[nH]c2ccc(CCS(=O)(=O)c3ccccc3)cc12 | inactive |  |  |
| CC(C)c1c(C(=O)Nc2ccccc2)c(-c2ccccc2)c(-c2ccc(F)cc2)n1CC[C@@H](O)C[C@@H](O)CC(=O)O | inactive |  |  |
| CN1[C@@H]2CC(OC(=O)[C@H](CO)c3ccccc3)C[C@H]1[C@@H]1O[C@@H]12 (stereo partly drawn) |  | inactive |  |
| NC(=O)c1ncn([C@@H]2O[C@H](CO)[C@@H](O)[C@H]2O)n1 | inactive |  |  |
| COc1ccc(Cl)cc1C(=O)NCCc1ccc(S(=O)(=O)NC(=O)NC2CCCCC2)cc1 | inactive |  |  |
| CC1=C(CC(=O)O)c2cc(F)ccc2/C1=C\c1ccc(S(C)(=O)=O)cc1 |  | inactive |  |
| C[C@]12CC[C@@H]3c4ccc(O)cc4CC[C@H]3[C@@H]1CCC2=O | inactive |  |  |
| CO/N=C(\C(=O)N[C@@H]1C(=O)N2C(C(=O)O)=C(CSc3nc(=O)c(O)nn3C)CS[C@H]12)c1csc(N)n1 | 9.04 µM (active) |  |  |
| CNC(=O)Oc1ccc2c(c1)[C@]1(C)CCN(C)[C@@H]1N2C | inactive |  |  |
| NC1[C@H]2CN(c3nc4c(cc3F)c(=O)c(C(=O)O)cn4-c3ccc(F)cc3F)C[C@@H]12 (stereo partly drawn) | inactive |  |  |
| CCCCc1ncc(/C=C(\Cc2cccs2)C(=O)O)n1Cc1ccc(C(=O)O)cc1 | inactive |  |  |
| C=Cc1c(C)c2cc3[nH]c(cc4nc(cc5nc(cc1[nH]2)C(C)=C5CCC(=O)O)C(CCC(=O)O)=C4C)c(C)c3C=C | inactive |  |  |
| O=C1NC(=O)[C@@]2(CCOc3ccc(F)cc32)N1 |  |  | -14.4% (inactive) |
| C[C@](N)(Cc1ccc(O)cc1)C(=O)O | inactive |  |  |

| Compound | Potency | outcome | activity, negative = inhibition |
| --- | --- | --- | --- |
| C#CCN(C)Cc1ccccc1 | inactive |  |  |
| CC(C)(C(=O)O)c1ccc(C(O)CCCN2CCC(C(O)(c3ccccc3)c3ccccc3)CC2)cc1 (stereo not drawn) | inactive |  |  |
| COCCOC(=O)C1=C(C)NC(C)=C(C(=O)OC/C=C/c2ccccc2)C1c1cccc([N+](=O)[O-])c1 (stereo not drawn) | inactive |  |  |
| CN(C)CC[C@@H](c1ccc(Cl)cc1)c1ccccn1 | inactive |  |  |
| CC(=O)O[C@@]12CO[C@@H]1C[C@H](O)[C@@]1(C)C(=O)[C@H](O)C3=C(C)[C@@H](OC(=O)[C@H](O)[C@@H](NC(=O)OC(C)(C)C)c4ccccc4)C[C@@](O)([C@@H](OC(=O)c4ccccc4)[C@H]21)C3(C)C |  | inactive |  |
| CNCCCC1c2ccccc2C=Cc2ccccc21 | inactive |  |  |
| CCN(CC)CCNC(=O)c1cc(Cl)c(N)cc1OC | inactive |  |  |
| CC1=C(CC(=O)O)c2cc(F)ccc2/C1=C\c1ccc(S(C)=O)cc1 (stereo not drawn) | inactive |  |  |
| CC(C)(C)[C@]1(O)CCN2C[C@H]3c4ccccc4CCc4cccc(c43)[C@@H]2C1 | inactive |  |  |
| OC[C@H]1O[C@@H](O[C@@H]2[C@@H](CO)O[C@](O)(CO)[C@H]2O)[C@H](O)[C@@H](O)[C@H]1O | inactive |  |  |
| CN(C)CCC=C1c2ccccc2CCc2ccccc21 | inactive |  |  |
| Nc1ccc(S(=O)(=O)NC(=O)c2ccccc2)cc1 |  |  | 1.84% (inactive) |
| Cc1cc(N)c2ccccc2[n+]1CCCCCCCCCC[n+]1c(C)cc(N)c2ccccc21 | inactive |  |  |
| CC(C(O)c1ccc(O)cc1)N1CCC(Cc2ccccc2)CC1 (stereo not drawn) | inactive |  |  |
| Nc1ncnc2c1ncn2[C@@H]1O[C@H](CO)[C@@H](O)[C@H]1O | inactive |  |  |
| CCN(CC)CCCC(C)Nc1c2ccc(Cl)cc2nc2ccc(OC)cc12 (stereo not drawn) | inactive |  |  |

target: Phospholipid hydroperoxide glutathione peroxidase GPX4 (Homo sapiens) (UniProt P36969); test: Primary qHTS Assay for Inhibitors of Recombinant Selenoprotein Glutathione Peroxidase 4 (GPX4) (AID 1845192); details: recombinant GPX4, GR-coupled NADPH fluorescence, 15 min; series mostly up to 50 µM; activity change, negative = inhibition: at the top concentration; note: nearly all actives have a fitted effect of over 65% in size
Summary of the method: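 qHTS, GR-coupled: GPX4 200 nM + cpd 30 min RT → GSH 1 mM, NADPH 0.5 mM, GR 100 nM → CHP 0.5 mM start; fluor 340/450 at t0 and t15 min; no-enzyme wells as control.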

Sequence of Phospholipid hydroperoxide glutathione peroxidase GPX4 (Homo sapiens) (P36969 whole entry, looked up): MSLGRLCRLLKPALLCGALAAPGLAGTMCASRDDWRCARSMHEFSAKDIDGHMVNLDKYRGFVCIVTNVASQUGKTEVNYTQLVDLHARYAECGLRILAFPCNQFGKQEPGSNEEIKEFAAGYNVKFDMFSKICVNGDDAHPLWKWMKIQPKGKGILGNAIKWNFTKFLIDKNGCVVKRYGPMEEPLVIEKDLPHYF

| Compound | Potency | activity change, negative = inhibition | outcome |
| --- | --- | --- | --- |
| COC(=O)C1=C(C)NC(C)=C(C(=O)OC)C1c1ccccc1[N+](=O)[O-] | inactive |  |  |
| CCCCN(CCCC)CC(O)c1cc(Cl)cc2c1-c1ccc(Cl)cc1/C2=C/c1ccc(Cl)cc1 (stereo not drawn) |  | -1.25% (inactive) |  |
| CN1CCC[C@@H]1Cc1c[nH]c2ccc(CCS(=O)(=O)c3ccccc3)cc12 | inactive |  |  |
| CC(C)c1c(C(=O)Nc2ccccc2)c(-c2ccccc2)c(-c2ccc(F)cc2)n1CC[C@@H](O)C[C@@H](O)CC(=O)O | inactive |  |  |
| CN1[C@@H]2CC(OC(=O)[C@H](CO)c3ccccc3)C[C@H]1[C@@H]1O[C@@H]12 (stereo partly drawn) |  | 4.41% (inactive) |  |
| NC(=O)c1ncn([C@@H]2O[C@H](CO)[C@@H](O)[C@H]2O)n1 | inactive |  |  |
| COc1ccc(Cl)cc1C(=O)NCCc1ccc(S(=O)(=O)NC(=O)NC2CCCCC2)cc1 | inactive |  |  |
| CC1=C(CC(=O)O)c2cc(F)ccc2/C1=C\c1ccc(S(C)(=O)=O)cc1 |  |  | inactive |
| C[C@]12CC[C@@H]3c4ccc(O)cc4CC[C@H]3[C@@H]1CCC2=O | inactive |  |  |
| CNC(=O)Oc1ccc2c(c1)[C@]1(C)CCN(C)[C@@H]1N2C | inactive |  |  |
| NC1[C@H]2CN(c3nc4c(cc3F)c(=O)c(C(=O)O)cn4-c3ccc(F)cc3F)C[C@@H]12 (stereo partly drawn) |  | -27% (inactive) |  |
| CCCCc1ncc(/C=C(\Cc2cccs2)C(=O)O)n1Cc1ccc(C(=O)O)cc1 | inactive |  |  |
| C=Cc1c(C)c2cc3[nH]c(cc4nc(cc5nc(cc1[nH]2)C(C)=C5CCC(=O)O)C(CCC(=O)O)=C4C)c(C)c3C=C | inactive |  |  |
| O=C1NC(=O)[C@@]2(CCOc3ccc(F)cc32)N1 |  | -6.88% (inactive) |  |
| C[C@](N)(Cc1ccc(O)cc1)C(=O)O | inactive |  |  |
| C#CCN(C)Cc1ccccc1 | inactive |  |  |
| CC(C)(C(=O)O)c1ccc(C(O)CCCN2CCC(C(O)(c3ccccc3)c3ccccc3)CC2)cc1 (stereo not drawn) | inactive |  |  |
| COCCOC(=O)C1=C(C)NC(C)=C(C(=O)OC/C=C/c2ccccc2)C1c1cccc([N+](=O)[O-])c1 (stereo not drawn) | inactive |  |  |
| CN(C)CC[C@@H](c1ccc(Cl)cc1)c1ccccn1 | inactive |  |  |
| CNCCCC1c2ccccc2C=Cc2ccccc21 | inactive |  |  |
| CCN(CC)CCNC(=O)c1cc(Cl)c(N)cc1OC | inactive |  |  |
| CC1=C(CC(=O)O)c2cc(F)ccc2/C1=C\c1ccc(S(C)=O)cc1 (stereo not drawn) |  | -1.65% (inactive) |  |
| CC(C)(C)[C@]1(O)CCN2C[C@H]3c4ccccc4CCc4cccc(c43)[C@@H]2C1 | inactive |  |  |
| OC[C@H]1O[C@@H](O[C@@H]2[C@@H](CO)O[C@](O)(CO)[C@H]2O)[C@H](O)[C@@H](O)[C@H]1O | inactive |  |  |
| CN(C)CCC=C1c2ccccc2CCc2ccccc21 | inactive |  |  |
| Nc1ccc(S(=O)(=O)NC(=O)c2ccccc2)cc1 |  |  | inactive |
| Cc1cc(N)c2ccccc2[n+]1CCCCCCCCCC[n+]1c(C)cc(N)c2ccccc21 | inactive |  |  |
| CC(C(O)c1ccc(O)cc1)N1CCC(Cc2ccccc2)CC1 (stereo not drawn) | inactive |  |  |
| Nc1ncnc2c1ncn2[C@@H]1O[C@H](CO)[C@@H](O)[C@H]1O | inactive |  |  |
| CCN(CC)CCCC(C)Nc1c2ccc(Cl)cc2nc2ccc(OC)cc12 (stereo not drawn) | inactive |  |  |
